Activity calls are given as the source filed them.
Columns and labels:
[1] = E. coli DRC41 culture turbidity changes, primary screen, E. coli filamentation inducer project, strain DRC41, OD650, 48 h (AID 1152);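 further: E. coli MC1000 strain DRC41 lacking acrAB efflux pump and sulA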; conditions: E. coli DRC41 (acrAB sulA), higher = more signal, called active from +8 up or from −8 down
[2] = small-molecule binders of probe aLefty1, primary screen, biochemical, small-molecule microarray, 635/667 nm fluorescence (AID 1153); conditions: higher = more signal;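 further: score merges spot fluorescence with signal-to-noise ratio from the scanned slide images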
[3] = PSAC antagonists in infected red cells, primary screen, cell-based, P. falciparum Indochina, OD700, 1 h (AID 1154); conditions: P. falciparum Indochina infected RBC osmotic lysis, higher = more signal, called active from +8 up or from −8 down
[4] = PSAC antagonists in infected red cells, primary screen, cell-based, P. falciparum Indochina, OD700, 2 h (AID 1155);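 further: lysis reports solute entry through the parasite surface anion channel PSAC; channel blockers reduce lysis of infected cells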; conditions: P. falciparum Indochina infected erythrocytes, osmotic lysis OD700; higher = more signal, called active from +8 up or from −8 down
[5] = osmotic lysis modulators in infected erythrocytes, primary screen, PSAC antagonist project, cell-based, P. falciparum Indochina, OD700, 3 h (AID 1156); conditions: higher = more signal, called active from +8 up or from −8 down
[6] = PSAC antagonists in infected red cells, primary screen, cell-based, P. falciparum Indochina, OD700, 18 h (AID 1157); conditions: P. falciparum Indochina infected erythrocytes, osmotic lysis OD700, 18 h; higher = more signal, called active from +8 up or from −8 down
[7] = modulators of S6 phosphorylation in cells, primary screen, cell-based, A549, cytoblot, luminescence, serum-stimulated (AID 1158); conditions: A549 phospho-S6 cytoblot, 5 h, higher = more signal;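 further: serum-stimulated A549 lung adenocarcinoma cells; signal is phosphorylated S6 detected by cytoblot immunostaining with HRP secondary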
[8] = target: NADPH oxidase 2 (Homo sapiens) (UniProt P04839); experiment: NOX2-dependent H2O2 signal modulators, primary screen, NOX inhibitor project, cell-based, HEK293-NOX2, PMA-stimulated, Amplex Red fluorescence (AID 1159); conditions: 45 min, higher = more signal, called active from +8 up or from −8 down; further: test concentration not given here
[9] = target: NADPH oxidase 4 (Homo sapiens) (UniProt Q9NPH5); experiment: NOX4-dependent H2O2 signal modulators, primary screen, NOX inhibitor project, cell-based, HEK293-NOX4, tetracycline-induced, Amplex Red fluorescence (AID 1160); conditions: 45 min, higher = more signal, called active from +8 up or from −8 down
[10] = target: NADPH oxidase 5 (Homo sapiens) (UniProt Q96PH1); experiment: NOX5-dependent H2O2 signal modulators, primary screen, NOX inhibitor project, cell-based, HEK293-NOX5, Amplex Red fluorescence (AID 1161); conditions: HEK293-NOX5, ionomycin, 45 min, higher = more signal
[11] = A549 cell viability effects, profiling panel, calcein-AM fluorescence, 48 h, basal (AID 1162); conditions: higher = more signal; further: test concentration not given here
[12] = adipocyte viability effects, profiling panel, cell-based, 3T3-L1 adipocytes, calcein-AM fluorescence, 48 h, basal (AID 1163); conditions: 3T3-L1 adipocytes viability, higher = more signal; further: test concentration not given here
[13] = HepG2 cell viability effects, profiling panel, calcein-AM fluorescence, 48 h, basal (AID 1164); conditions: higher = more signal; further: test concentration not given here
[14] = MM1S cell viability effects, profiling panel, calcein-AM fluorescence, 48 h, basal (AID 1165); conditions: higher = more signal;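 further: viability of MM1S multiple myeloma cells under basal unstimulated conditions; test concentration not given here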
[15] = basal RPMI8226 viability, no added stimulus, profiling panel, cell-based, calcein-AM fluorescence, 48 h, PK04 Diversity Set (AID 1166); conditions: RPMI8226 myeloma viability, higher = more signal;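 further: cells grown under basal conditions without added stimulus; test concentration not given here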
[16] = basal HepG2 mitochondrial membrane potential changes, profiling panel, cell-based, JC-1 fluorescence, 24 h, 100 nL compound (AID 1167); conditions: higher = more signal; further: test concentration not given here
[17] = basal 3T3-L1 adipocyte mitochondrial potential changes, profiling panel, cell-based, JC-1 fluorescence, 3T3-L1 adipocytes, 24 h, 100 nL compound (AID 1168); conditions: JC-1 mitochondrial fluorescence, higher = more signal, called active from +8 up or from −8 down; further: test concentration not given here
[18] = basal RPMI8226 mitochondrial membrane potential changes, profiling panel, cell-based, JC-1 fluorescence, 24 h, 100 nL compound (AID 1169); conditions: RPMI8226 myeloma, JC-1 mitochondrial potential fluorescence, higher = more signal; further: test concentration not given here
[19] = basal MM1S mitochondrial membrane potential changes, profiling panel, cell-based, JC-1 fluorescence, 24 h, 100 nL compound (AID 1170); conditions: higher = more signal; further: test concentration not given here
[20] = A549 lung cancer cell viability effects, profiling panel, resazurin fluorescence, 24 h, PK04 Diversity Set (AID 1171); conditions: higher = more signal, called active from +8 up or from −8 down; further: test concentration not given here

NADPH oxidase 2 (Homo sapiens), sequence (P04839 whole entry, looked up): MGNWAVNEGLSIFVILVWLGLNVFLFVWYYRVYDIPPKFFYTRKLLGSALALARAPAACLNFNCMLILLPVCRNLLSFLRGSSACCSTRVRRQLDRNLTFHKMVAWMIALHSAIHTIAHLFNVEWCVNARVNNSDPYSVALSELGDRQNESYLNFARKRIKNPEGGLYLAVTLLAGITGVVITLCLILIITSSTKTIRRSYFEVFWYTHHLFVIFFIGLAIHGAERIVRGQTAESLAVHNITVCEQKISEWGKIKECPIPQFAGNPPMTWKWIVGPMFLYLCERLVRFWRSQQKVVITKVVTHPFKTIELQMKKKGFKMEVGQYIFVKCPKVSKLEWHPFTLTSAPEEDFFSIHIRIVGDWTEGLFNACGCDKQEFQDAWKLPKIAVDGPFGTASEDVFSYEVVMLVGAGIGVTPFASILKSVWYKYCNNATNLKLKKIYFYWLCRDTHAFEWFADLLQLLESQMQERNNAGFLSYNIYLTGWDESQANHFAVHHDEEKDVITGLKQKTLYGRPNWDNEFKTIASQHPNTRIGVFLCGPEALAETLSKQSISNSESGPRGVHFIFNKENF
NADPH oxidase 5 (Homo sapiens), sequence (Q96PH1 whole entry, looked up): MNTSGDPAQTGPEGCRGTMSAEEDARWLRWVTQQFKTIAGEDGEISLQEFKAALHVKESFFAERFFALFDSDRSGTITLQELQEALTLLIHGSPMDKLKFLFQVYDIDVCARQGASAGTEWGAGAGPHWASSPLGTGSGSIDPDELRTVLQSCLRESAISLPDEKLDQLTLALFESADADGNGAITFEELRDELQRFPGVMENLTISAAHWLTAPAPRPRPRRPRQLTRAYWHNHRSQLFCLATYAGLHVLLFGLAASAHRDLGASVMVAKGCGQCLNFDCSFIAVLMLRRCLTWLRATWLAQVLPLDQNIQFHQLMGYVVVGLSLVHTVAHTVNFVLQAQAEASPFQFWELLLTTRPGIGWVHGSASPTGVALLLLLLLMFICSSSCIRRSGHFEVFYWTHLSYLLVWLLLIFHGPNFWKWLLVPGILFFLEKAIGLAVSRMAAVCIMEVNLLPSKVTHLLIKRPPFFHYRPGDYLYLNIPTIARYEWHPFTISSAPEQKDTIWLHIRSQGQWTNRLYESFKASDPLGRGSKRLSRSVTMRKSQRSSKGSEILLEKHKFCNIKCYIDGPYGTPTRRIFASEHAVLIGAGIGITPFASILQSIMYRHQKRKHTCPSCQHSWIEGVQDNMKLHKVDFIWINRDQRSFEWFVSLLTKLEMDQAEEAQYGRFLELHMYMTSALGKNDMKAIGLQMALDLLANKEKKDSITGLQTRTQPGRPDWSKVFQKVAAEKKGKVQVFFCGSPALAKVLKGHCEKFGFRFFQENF
NADPH oxidase 4 (Homo sapiens), sequence (Q9NPH5 whole entry, looked up): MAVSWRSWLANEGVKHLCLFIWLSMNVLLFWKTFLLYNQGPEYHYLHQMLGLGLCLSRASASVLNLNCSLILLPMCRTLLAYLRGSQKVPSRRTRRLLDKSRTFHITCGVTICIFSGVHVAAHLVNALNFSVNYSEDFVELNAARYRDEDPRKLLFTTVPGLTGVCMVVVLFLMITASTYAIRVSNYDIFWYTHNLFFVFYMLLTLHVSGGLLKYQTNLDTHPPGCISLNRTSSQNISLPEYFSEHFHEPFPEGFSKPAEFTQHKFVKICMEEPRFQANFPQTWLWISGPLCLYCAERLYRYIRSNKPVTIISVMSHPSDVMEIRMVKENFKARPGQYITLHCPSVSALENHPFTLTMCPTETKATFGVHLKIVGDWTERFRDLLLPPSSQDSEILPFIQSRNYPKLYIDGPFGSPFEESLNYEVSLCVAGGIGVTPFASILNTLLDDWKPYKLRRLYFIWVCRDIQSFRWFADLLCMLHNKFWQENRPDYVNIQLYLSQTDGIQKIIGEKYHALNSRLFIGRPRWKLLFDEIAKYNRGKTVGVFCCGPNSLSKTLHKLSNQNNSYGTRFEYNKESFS

Compound	z-score [1]	composite z-score [2]	z-score [3]	z-score [4]	z-score [5]	z-score [6]	z-score [7]	z-score [8]	z-score [9]	z-score [10]	z-score [11]	z-score [12]	z-score [13]	z-score [14]	z-score [15]	z-score [16]	z-score [17]	z-score [18]	z-score [19]	z-score [20]
CO[C@@H]1COC(=O)CC=C[C@@H](C)[C@@H]2C=C[C@H](O)[C@@H](COC(=O)CCC[C@H]1C)O2	-0.457 (inactive)	0.425	-0.977 (inactive)	-1.66 (inactive)	-0.184 (inactive)	-2.26 (inactive)	0.49	-0.521 (inactive)	0.319 (inactive)	0.312	0.438	-0.717	-0.101	-0.567	0.403	-0.016	-0.546 (inactive)	-0.347	-1.23	-0.165 (inactive)
CO[C@@H]1COC(=O)CC=C[C@@H](C)COC(=O)[C@H](COCc2ccccc2)NC(=O)CC=C[C@H]1C	-0.0825 (inactive)	-0.363	0.391 (inactive)	0.331 (inactive)	0.195 (inactive)	0.403 (inactive)	-0.186	0.978 (inactive)	-1.24 (inactive)	0.941	0.248	0.268	0.351	-0.987	-0.382	0.575	-0.407 (inactive)	-0.873	1.61	-0.653 (inactive)
NCCCCCNC(=O)[C@@H]1C[C@@H]2C(=O)N3CCC[C@H]3C(=O)N2[C@@H]1c1cccc(OCCO)c1	-0.221 (inactive)	1.55	3.25 (inactive)	0.506 (inactive)	0.744 (inactive)	0.0814 (inactive)	0.0413	2.41 (inactive)	1.19 (inactive)	0.961	-0.323	0.571	-0.168	0.0689	0.0959	-1.5	-0.812 (inactive)	0.167	0.543	0.142 (inactive)
COCCCNC(=O)[C@@]1(C)c2ccccc2C(=O)N(Cc2ccc(OC(F)(F)F)cc2)[C@H]1c1ccc(CO)cc1	0.906 (inactive)	-0.191	2.23 (inactive)	0.123 (inactive)	1.06 (inactive)	-0.0648 (inactive)	-0.459	-0.599 (inactive)	1.18 (inactive)	0.247	0.144	-0.471	1.22	-0.0013	0.125	2.4	0.582 (inactive)	-0.68	-1.06	-0.903 (inactive)
C=CC[C@@H]1C=C[C@H](ON=C2c3cc(OC)ccc3O[C@H](c3cccc(OC)c3)[C@H]2O)[C@@H](CO)O1	0.97 (inactive)	-0.0011	2.12 (inactive)	0.637 (inactive)	0.562 (inactive)	0.49 (inactive)	-0.171	-0.334 (inactive)	0.593 (inactive)	0.021	0.27	-0.855	0.925	0.334	-0.0859	-1.45	0.704 (inactive)	-0.148	-1.12	-1.25 (inactive)
Cc1cc2c(nc1C)CCCN2CC(O)CN1CCN(C)CC1 (stereo not given)	-0.243 (inactive)	0.0733	0.339 (inactive)	0.494 (inactive)	0.0085 (inactive)	-0.0963 (inactive)	-0.542	0.438 (inactive)	-1.07 (inactive)	-1.08	0.306	0.411	-1.09	0.241	-0.342	-0.601	-0.625 (inactive)	0.142	0.842	-0.726 (inactive)
Cc1ccc(C2CC=C(C(=O)O)CN2S(=O)(=O)c2ccc(C)cc2)cc1 (stereo not given)	-1.29 (inactive)	-0.0294	1.26 (inactive)	0.838 (inactive)	0.927 (inactive)	0.98 (inactive)	-0.51	-0.446 (inactive)	-1.44 (inactive)	0.321	-0.789	0.171	-1.04	-1.07	-1.65	-0.0791	-0.516 (inactive)	-0.187	-0.296	-0.716 (inactive)
COc1cccc([C@H]2Oc3ccc(OC)cc3C(=NOC(C)CN3CCCc4nc(C)c(C)cc43)[C@@H]2O)c1 (stereo not given in full)	-0.304 (inactive)	0.0809	2.47 (inactive)	0.542 (inactive)	0.714 (inactive)	0.465 (inactive)	-0.912	-1.12 (inactive)	-0.807 (inactive)	1.57	-0.0217	-0.529	0.778	0.296	-0.627	0.0313	-1.29 (inactive)	0.239	-0.947	-0.455 (inactive)
C[N+](C)(C)CCCCCCNC(=O)[C@@H]1C[C@@H]2C(=O)N3CCC[C@H]3C(=O)N2[C@@H]1c1cccc(OCCO)c1	0.733 (inactive)	0.388	5.3 (inactive)	0.679 (inactive)	1.45 (inactive)	0.277 (inactive)	0.0239	0.15 (inactive)	0.982 (inactive)	1.49	-0.465	-0.0317	-1.92	0.826	0.844	-1.08	0.217 (inactive)	-0.00411	-1.03	1.12 (inactive)
CN1C(=O)C2C=CC(C(O)C(c3ccccc3)c3ccccc3)N(NC(=O)OC(C)(C)C)C2C1=O (stereo not given)	-1.41 (inactive)	0.771	1.41 (inactive)	0.742 (inactive)	-0.343 (inactive)	0.804 (inactive)	-1.16	-0.343 (inactive)	-4.7 (inactive)	-1.76	-1.23	-0.4	-0.698	-2.47	-1.61	-1.46	-0.378 (inactive)	-0.654	0.455	0.383 (inactive)
Cc1ccc(F)cc1S(=O)(=O)N[C@@H]1CCN(Cc2ccc(CC(C)C)cc2)C1	-19.2 (active)	-0.146	2.71 (inactive)	0.63 (inactive)	0.233 (inactive)	0.916 (inactive)	-0.647	-0.0569 (inactive)	-1.44 (inactive)	-4.02	-0.815	-0.537	-1.8	-3.34	-3.56	-1.08	-0.545 (inactive)	-1.14	-2.19	0.0665 (inactive)
CCc1cc2c(nc1CC)CCN(CCC(C)=NOC[C@@H](O)COCc1ccco1)C2	0.538 (inactive)	1.09	2.3 (inactive)	-0.0282 (inactive)	0.0761 (inactive)	0.147 (inactive)	-0.659	-0.566 (inactive)	0.162 (inactive)	1.84	0.902	0.592	0.526	-0.548	-0.862	1.44	-0.901 (inactive)	-0.824	0.581	-0.527 (inactive)
CO[C@@H]1COC(=O)[C@H](C)NC(=O)[C@@H](C)COC(=O)CCC[C@H]1C	0.298 (inactive)	0.0291	5.14 (inactive)	0.891 (inactive)	1.45 (inactive)	0.516 (inactive)	-0.276	-0.869 (inactive)	0.0705 (inactive)	-1.15	-0.0857	-0.459	-0.735	-0.3	-1.38	-0.85	-0.788 (inactive)	0.706	-0.626	-0.0213 (inactive)
CCOC(=O)[C@H](Cc1ccccc1)NC(=O)CCC1CC(OC(=O)NCc2ccc3c(c2)OCO3)CC2(CCCC(COC(=O)NCc3ccccc3)O2)O1 (stereo not given in full)	0.0722 (inactive)	-0.101	0.0765 (inactive)	0.979 (inactive)	-1.37 (inactive)	0.565 (inactive)	-0.0074	-0.988 (inactive)	0.852 (inactive)	0.562	-0.195	-0.64	0.607	0.84	0.709	2.27	0.392 (inactive)	0.0886	-0.997	0.98 (inactive)
CC(C)C[C@@H]1NC(=O)[C@H]2C[C@@H](C(=O)NCCCCCCN(C)C)[C@@H](c3cccc(OCCO)c3)N2C1=O	-0.054 (inactive)	0.0816	4.3 (inactive)	0.594 (inactive)	1.04 (inactive)	0.154 (inactive)	0.0695	1.77 (inactive)	1.07 (inactive)	1.84	-1.26	0.88	-0.278	0.303	0.651	-1.09	-0.481 (inactive)	-0.0673	-0.0169	-0.21 (inactive)
CC(C)[C@H](NC(=O)OC(C)(C)C)[C@@H](O)CC(=O)OC(C)(C)C	-0.703 (inactive)	-0.0197	0.775 (inactive)	0.269 (inactive)	0.835 (inactive)	0.128 (inactive)	0.242	1.33 (inactive)	-1.02 (inactive)	1.04	0.403	1.24	0.026	0.793	-0.229	0.251	-0.689 (inactive)	0.62	1.06	-1.54 (inactive)
O=C1C2=CC[C@H]3C(=O)N(Cc4ccc5c(c4)OCO5)C(=O)[C@H]3[C@H]2[C@H](O)[C@@H]2O[C@H]12	0.0561 (inactive)	-0.0464	-1 (inactive)	-0.507 (inactive)	-0.906 (inactive)	0.0094 (inactive)	0.116	-0.382 (inactive)	-0.111 (inactive)	0.104	-0.227	0.447	0.162	0.351	-0.196	-0.275	0.00654 (inactive)	-0.223	-0.398	-0.763 (inactive)
CC(C)CN1CCc2nc(-c3ccccc3)c3c(c2CC1)CO[C@@H](C)C3	0.0991 (inactive)	0.0981	0.82 (inactive)	0.576 (inactive)	0.923 (inactive)	-0.142 (inactive)	-0.528	1.47 (inactive)	-0.0482 (inactive)	-0.334	0.277	0.493	-0.0216	-2.48	-1.32	0.93	0.163 (inactive)	0.0637	0.75	0.569 (inactive)
